Records with an inconclusive call do not appear. Unmarked numbers belong to inactive results. Activity calls are given as the source filed them. Unless noted, calls follow the shape of the dose curve; as a rule, active = well fitted activation curve with a large enough effect; inconclusive = small, poorly fitted or top-dose-only effect; inactive = flat fitted curve, though single readings scatter.
Tested on: not listed separately
Experiment: Validation screen for small molecules that induce DNA re-replication in SW480 colon adenocarcinoma cells (AID 504364); also: 0% is about no effect
Details: DNA re-replication phenotype (high-content imaging); series mostly up to 46.1 µM; activity (re-replication induction): at the top concentration
Outline: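 Image-based qHTS: compounds were incubated with SW480 cells for 48 hr, nuclei stained with Hoechst, and per-nucleus fluorescence intensity scanned to flag cells with excess DNA content.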
With `O=C1NC(=O)C(c2ccccc2)(c2ccccc2)N1` the “activity (re-replication induction)” value was 2.06%.
For `COc1ccccc1N1CCN(CCCNc2cc(=O)n(C)c(=O)n2C)CC1`, the “activity (re-replication induction)” value was 2.95%.
With `COC(=O)[C@@H]1[C@H]2C[C@H]3c4[nH]c5ccccc5c4CCN3C[C@@H]2CC[C@@H]1O` the “activity (re-replication induction)” value was 7.74%.
With `CCN(CC)CCNC(=O)c1ccc(N)cc1` the “activity (re-replication induction)” value was 0.205%.
In the case of `CC(=O)CCCCn1c(=O)c2c(ncn2C)n(C)c1=O`, the “activity (re-replication induction)” value is reported as -6.01%.
With `CC(=O)c1ccc(S(=O)(=O)NC(=O)NC2CCCCC2)cc1` the “activity (re-replication induction)” value was -3.4%.
For `CCN(CC)C(=O)c1ccc(O)c(OC)c1`, the “activity (re-replication induction)” value was -10.3%.
In the case of `O=C(O)CCc1nc(-c2ccccc2)c(-c2ccccc2)o1`, the “activity (re-replication induction)” value is reported as 0.681%.
With `CCN(CC)CCOC(=O)c1ccc(N)cc1` the “activity (re-replication induction)” value was -8.91%.
With `CN(C)CCC(c1ccccc1)c1ccccn1` (stereo not given) the “activity (re-replication induction)” value was 8.32%.
In the case of `CC(C)NCC(O)COc1cccc2[nH]ccc12` (stereo not given), the “activity (re-replication induction)” value is reported as -8.21%.
For `CCN1CCC[C@H]1CNC(=O)c1cc(S(N)(=O)=O)ccc1OC`, the “activity (re-replication induction)” value was -10.2%.
For `C[N+](C)(C)CCCCCC[N+](C)(C)C`, the outcome was “inactive”.
In the case of `Cc1cccc(C)c1OCC(C)N` (stereo not given), the “activity (re-replication induction)” value is reported as 0.844%.
In the case of `CCCNC(=O)NS(=O)(=O)c1ccc(Cl)cc1`, the “activity (re-replication induction)” value is reported as -7.98%.
With `O=C1NCC2(CCN(CCc3ccccc3)CC2)O1` the “activity (re-replication induction)” value was -7.88%.
For `NCCS`, the “activity (re-replication induction)” value was -9.73%.
With `NC(N)=Nc1nc(CSCC/C(N)=N/S(N)(=O)=O)cs1` the “activity (re-replication induction)” value was -2.68%.
In the case of `Clc1ccc(Cn2c(CN3CCCC3)nc3ccccc32)cc1`, the “activity (re-replication induction)” value is reported as 12.8%.

Target: Peptidyl-prolyl cis-trans isomerase NIMA-interacting 1 (Homo sapiens) (UniProt Q13526)
Sequence (Q13526 whole entry, looked up): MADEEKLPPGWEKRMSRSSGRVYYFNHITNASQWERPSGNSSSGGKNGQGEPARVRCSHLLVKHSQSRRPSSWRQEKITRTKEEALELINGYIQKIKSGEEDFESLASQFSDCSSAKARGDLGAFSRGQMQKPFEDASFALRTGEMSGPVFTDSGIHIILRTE
Experiment: qHTS Validation Assay to Find Inhibitors of Pin1 (AID 504536; active = well fitted inhibition curve with a large enough effect in the polarisation, with a control signal flat, not every such curve was filed as active; the % refers to the polarisation;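 also: 0% = full Pin1 enzyme wells and -100% = no-enzyme wells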)
Details: Pin1 fluorescence polarization peptide binding assay; series mostly up to 57.5 µM; activity, negative = inhibition: at the top concentration
Outline: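 Fluorescence polarization competition: compounds (titration) displace HiFluor-488-labeled Pin1-1b peptide from Pin1 (0.3 uM final) in pH 7.5 HEPES buffer with DTT, 10 min at room temperature; %Activity normalized to no-enzyme wells, curves fitted.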
In the case of `O=C1NC(=O)C(c2ccccc2)(c2ccccc2)N1`, the “activity, negative = inhibition” value is reported as 6.8%.
For `COc1ccc(Cc2nccc3cc(OC)c(OC)cc23)cc1OC`, the “activity, negative = inhibition” value was 0.86%.
For `COc1ccccc1N1CCN(CCCNc2cc(=O)n(C)c(=O)n2C)CC1`, the “activity, negative = inhibition” value was 2.41%.
With `CCCCCN(C)CCC(O)(P(=O)(O)O)P(=O)(O)O` the “activity, negative = inhibition” value was -5.3%.
For `COC(=O)[C@@H]1[C@H]2C[C@H]3c4[nH]c5ccccc5c4CCN3C[C@@H]2CC[C@@H]1O`, the “activity, negative = inhibition” value was -9.01%.
For `O=C(NCCN1CCOCC1)c1ccc(Cl)cc1`, the “activity, negative = inhibition” value was 1.13%.
With `CC(=O)CCCCn1c(=O)c2c(ncn2C)n(C)c1=O` the “activity, negative = inhibition” value was 0.836%.
In the case of `CC(=O)c1ccc(S(=O)(=O)NC(=O)NC2CCCCC2)cc1`, the “activity, negative = inhibition” value is reported as 5.76%.
In the case of `CCN(CC)C(=O)c1ccc(O)c(OC)c1`, the “activity, negative = inhibition” value is reported as -5.44%.
In the case of `O=C(O)CCc1nc(-c2ccccc2)c(-c2ccccc2)o1`, the “activity, negative = inhibition” value is reported as -2.71%.
For `CCN(CC)CCOC(=O)c1ccc(N)cc1`, the “activity, negative = inhibition” value was 7.23%.
In the case of `CN(C)CCC(c1ccccc1)c1ccccn1` (stereo not given), the “activity, negative = inhibition” value is reported as -0.585%.
In the case of `CC(C)NCC(O)COc1cccc2[nH]ccc12` (stereo not given), the “activity, negative = inhibition” value is reported as 3.66%.
For `CCN1CCC[C@H]1CNC(=O)c1cc(S(N)(=O)=O)ccc1OC`, the “activity, negative = inhibition” value was -6.49%.
In the case of `C[N+](C)(C)CCCCCC[N+](C)(C)C`, the outcome is reported as “inactive”.
For `Cc1cccc(C)c1OCC(C)N` (stereo not given), the “activity, negative = inhibition” value was 44.5%.
For `CCCNC(=O)NS(=O)(=O)c1ccc(Cl)cc1`, the “activity, negative = inhibition” value was 12.5%.
In the case of `O=C1NCC2(CCN(CCc3ccccc3)CC2)O1`, the “activity, negative = inhibition” value is reported as -15.2%.
For `NCCS`, the “activity, negative = inhibition” value was -16%.
With `NC(N)=Nc1nc(CSCC/C(N)=N/S(N)(=O)=O)cs1` the “activity, negative = inhibition” value was -0.96%.
With `Clc1ccc(Cn2c(CN3CCCC3)nc3ccccc32)cc1` the “activity, negative = inhibition” value was -0.0359%.
